Experimental data published in PubChem BioAssay (Tox21).
Records with an inconclusive call do not appear. Activity calls are given as the source filed them. Unless noted, calls come from the whole dose curve; as a rule, active = well fitted curve in the direction sought with a large enough effect in the repeat runs; inconclusive = weak or mixed curves; inactive = no such curve, though single readings can be large; an effect the other way counts as inactive or inconclusive.

Columns and labels:
[1] = qHTS assay to identify small molecule agonists of the constitutive androstane receptor (CAR) signaling pathway - cell viability counter screen (AID 1224836); note: nearly all actives have a fitted effect of over 45% in size; note: potency is the fitted concentration of half-maximal effect
Outline: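 Cell viability multiplexed with the CAR agonist screen: CellTiter-Fluor fluorescence after 23 hr at 37 C. HepG2-CYP2B6-hCAR cells got compounds at 15 concentrations with PK11195 at 0.75 uM final.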

[2] = target: Nuclear receptor subfamily 1 group I member 3 (Homo sapiens) (UniProt Q14994); test: qHTS assay to identify small molecule antagonists of the constitutive androstane receptor (CAR) signaling pathway (AID 1224838);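 note: HepG2 cells stably expressing hCAR with CYP2B6 luciferase reporter stimulated by CITCO; nearly all actives have a fitted effect of over 40% in size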; note: potency is the fitted concentration of half-maximal effect
Sequence of Nuclear receptor subfamily 1 group I member 3 (Homo sapiens) (Q14994 whole entry, looked up): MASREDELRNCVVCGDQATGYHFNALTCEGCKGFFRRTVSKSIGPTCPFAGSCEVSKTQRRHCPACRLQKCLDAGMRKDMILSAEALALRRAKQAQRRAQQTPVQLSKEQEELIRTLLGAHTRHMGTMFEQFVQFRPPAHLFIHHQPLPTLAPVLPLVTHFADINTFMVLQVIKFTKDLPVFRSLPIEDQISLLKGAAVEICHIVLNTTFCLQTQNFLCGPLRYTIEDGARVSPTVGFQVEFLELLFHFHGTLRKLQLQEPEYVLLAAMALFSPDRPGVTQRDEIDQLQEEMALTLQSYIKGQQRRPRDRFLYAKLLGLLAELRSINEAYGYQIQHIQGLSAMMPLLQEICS
Outline: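 Quantitative HTS in double-stable HepG2-CYP2B6-hCAR cells. After 4 h plating, cells get compound (15 concentrations) and CITCO at 50 nM final, incubate 24 h at 37 C, then ONE-Glo luminescence is read.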

[3] = target: Thyrotropin receptor (Homo sapiens) (UniProt P16473); test: qHTS assay to identify small molecule agonists of the thyroid stimulating hormone receptor (TSHR) signaling pathway (AID 1224843; calls by dose curve; note: % is set by controls: 0 for no effect and ±100 for the full control effect; nearly all actives have a fitted effect of over 45% in size)
Sequence of Thyrotropin receptor (Homo sapiens) (P16473 whole entry, looked up): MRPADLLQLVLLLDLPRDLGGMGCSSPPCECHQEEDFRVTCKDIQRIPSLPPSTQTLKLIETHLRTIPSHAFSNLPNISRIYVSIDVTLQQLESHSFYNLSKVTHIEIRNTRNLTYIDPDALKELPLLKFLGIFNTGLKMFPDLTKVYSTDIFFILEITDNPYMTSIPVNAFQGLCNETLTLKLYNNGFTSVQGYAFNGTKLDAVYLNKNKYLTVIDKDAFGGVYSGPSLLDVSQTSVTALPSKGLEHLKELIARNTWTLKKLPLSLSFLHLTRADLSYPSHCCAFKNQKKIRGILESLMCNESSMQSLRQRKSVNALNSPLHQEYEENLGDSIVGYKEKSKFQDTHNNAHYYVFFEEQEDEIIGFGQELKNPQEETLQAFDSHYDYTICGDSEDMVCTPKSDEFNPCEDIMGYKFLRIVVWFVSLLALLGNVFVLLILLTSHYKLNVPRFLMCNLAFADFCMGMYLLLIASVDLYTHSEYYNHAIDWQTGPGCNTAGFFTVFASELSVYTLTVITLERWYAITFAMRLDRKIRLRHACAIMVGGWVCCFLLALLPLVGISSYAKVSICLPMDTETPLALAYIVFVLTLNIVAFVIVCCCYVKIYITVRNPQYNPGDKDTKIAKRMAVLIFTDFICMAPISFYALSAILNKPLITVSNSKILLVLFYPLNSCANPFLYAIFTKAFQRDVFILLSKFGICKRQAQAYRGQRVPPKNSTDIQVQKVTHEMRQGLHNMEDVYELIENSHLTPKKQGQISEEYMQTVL
Outline: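 Steps: seed 800 TSHR-HEK293 cells per well; add test compound and hold 30 min at ambient temperature; dispense cAMP-d2 then anti-cAMP cryptate; incubate 1 h at ambient; measure fluorescence intensity.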

[4] = qHTS assay to identify small molecule agonists of the hypoxia (HIF-1) signaling pathway - cell viability counter screen (AID 1224844; calls by dose curve; note: potency is the fitted concentration of half-maximal effect; nearly all actives have a fitted effect of over 50% in size)
Outline: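 Luminescent ATP content (CellTiter-Glo, 30 min, room temperature) served as the viability measure in HRE-bla ME-180 cells exposed to compounds for 17 hrs in low-serum medium (0.5% dialyzed FBS).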

[5] = qHTS assay to identify small molecule agonists of the hypoxia (HIF-1) signaling pathway (AID 1224846; active = well fitted activation curve with a large enough effect in the signal ratio in the repeat runs, not every such curve was filed as active; the % refers to the signal ratio; note: potency is the fitted concentration of half-maximal effect; for activation: % is set by controls: 0 for no effect and ±100 for the full control effect)
Outline: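 Measured by blue/green FRET after loading CCF4-AM: beta-lactamase expressed from a hypoxia response element in ME-180 cells. Test agents were delivered in DMSO and left 17 hrs; cells had been plated 5 hrs earlier in low-serum (0.5% dialyzed FBS) medium.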

[6] = qHTS RealTime-Glo MT Cell Viability Assay in HepG2 cells - 24 hour (AID 1224867); note: % is set by controls: 0 for no effect and ±100 for the full control effect; nearly all actives have a fitted effect of over 50% in size
Outline: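 Cell number in HepG2 cultures estimated from NanoLuc luminescence generated by metabolic reduction of a prosubstrate by living cells. The homogeneous, nonlytic format allowed repeated reads at 0, 8, 16, 24, 32 and 40 h of compound exposure.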

[7] = qHTS RealTime-Glo MT Cell Viability Assay in HEK293 cells - 32 hour (AID 1224868); note: nearly all actives have a fitted effect of over 50% in size; note: potency is the fitted concentration of half-maximal effect
Outline: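 Homogeneous bioluminescent viability format in HEK293 cells (600 cells/well). Following 5 h at 37 C/5% CO2, 23 nL compound was pintooled; the signal was measured repeatedly during 40 h incubation.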

[8] = qHTS RealTime-Glo MT Cell Viability Assay in HepG2 cells - 40 hour (AID 1224870); note: nearly all actives have a fitted effect of over 50% in size; note: potency is the fitted concentration of half-maximal effect
Outline: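 HepG2 cells (600/well) mixed with RealTime-Glo MT reagent, settled 5 h at 37 C/5% CO2 before compound addition. Nonlytic NanoLuc luminescence from viable-cell prosubstrate reduction read repeatedly during 40 h treatment at 37 C.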

[9] = target: Nuclear receptor subfamily 1 group I member 3 (Homo sapiens) (UniProt Q14994); test: qHTS assay to identify small molecule agonists of the constitutive androstane receptor (CAR) signaling pathway (AID 1224839);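 note: HepG2 cells stably carrying human CAR and a CYP2B6 luciferase reporter; % is set by controls: 0 for no effect and ±100 for the full control effect; nearly all actives have a fitted effect of over 15% in size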
Outline: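 Luminescent ONE-Glo read-out after 24 hr, 37 C exposure of double-stable HepG2-CYP2B6-hCAR reporter cells to a 15-point compound series, in the presence of 0.75 uM PK11195 (final).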

[10] = qHTS assay to identify small molecule antagonists of the estrogen related receptor signaling pathway with the pleiotropic PPARgamma coactivator (PGC) from Tox21 10K library - cell viability counter screen (AID 1224840; active = well fitted cell-killing curve with a large enough effect in the repeat runs, not every such curve was filed as active; note: nearly all actives have a fitted effect of over 40% in size; note: potency is the fitted concentration of half-maximal effect)
Outline: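 Compounds in DMSO, alongside positive and negative controls, were pinned onto PGC/ERR cells (2,000 per well). Exposure lasted 17.5 hours at 37 C, followed by a 30-minute CellTiter-Fluor incubation and fluorescence reading.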

[11] = qHTS assay to identify small molecule agonists of the estrogen related receptor signaling pathway with the pleiotropic PPARgamma coactivator (PGC) from Tox21 10K library (AID 1224842); note: % is set by controls: 0 for no effect and ±100 for the full control effect; nearly all actives have a fitted effect of over 15% in size
Outline: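 PGC/ERR reporter cell line, 2,000 cells per well, incubated 6 h at 37 C before 23 nL compound in DMSO was added. After 18 h at 37 C, One-Glo luminescence read following 30 min at room temperature.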

[12] = qHTS assay to identify small molecule agonists of H2AX (AID 1224845; active = well fitted activation curve with a large enough effect in the signal ratio in the repeat runs, not every such curve was filed as active; the % refers to the signal ratio; note: potency is the fitted concentration of half-maximal effect)
Outline: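 Wild-type CHO-K1 cells, plated overnight, exposed 3hr at 37C to 15 concentrations (0.76% DMSO final). Lysed, then HTRF anti-pH2AX (S139) cryptate and anti-H2AX-d2 antibodies, 24 hr room temperature; 665/620 nm emission read.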

[13] = qHTS assay to identify small molecule agonists of H2AX - cell viability counter screen (AID 1224847; calls by dose curve; note: top concentration of the series differs between compounds; % is set by controls: 0 for no effect and ±100 for the full control effect; nearly all actives have a fitted effect of over 30% in size)
Outline: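 Counter-screen for viability: CellTiter-Glo ATP luminescence read after 3 h compound treatment (15-point titration, 0.76% DMSO final) of CHO-K1 cells at 37C, with 30 min room-temperature reagent incubation.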

[14] = qHTS assay to identify small molecule antagonists of the estrogen related receptor (ERR) signaling pathway from Tox21 library (AID 1224848)
Outline: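 Luminescent reporter read-out (ONE-Glo) from NTP's ERR cell line after 18 h treatment at 37 C with DMSO-dissolved Tox21 compounds; cells pre-plated 6 h beforehand at 2,000 per well.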

[15] = qHTS assay to identify small molecule agonists of the estrogen related receptor (ERR) signaling pathway from Tox21 library (AID 1224849; calls by dose curve; note: % is set by controls: 0 for no effect and ±100 for the full control effect; nearly all actives have a fitted effect of over 15% in size); settings: ERR reporter cell line, ONE-Glo luciferase, 18 h; at 92.4 µM (top of the series) unless noted
Outline: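 We plated ERR reporter cells, waited 6 h, added compounds in DMSO by pin tool and incubated them 18 h at 37 C. ONE-Glo was then added and luminescence read after 30 min.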

[16] = A CellTox Green Cytotoxicity Assay to monitor cytotoxicity in HEK293 cells - 0 hour (AID 1224869)
Outline: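 Each value comes from one timepoint of a single continuous run in which HEK293 cells with CellTox Green were exposed to compound for up to 40 h at 37 C, dye fluorescence rising with cell death.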

[17] = qHTS assay to identify small molecule antagonists of the constitutive androstane receptor (CAR) signaling pathway - cell viability counter screen (AID 1224837); note: nearly all actives have a fitted effect of over 45% in size; note: potency is the fitted concentration of half-maximal effect
Outline: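 Fluorescence from CellTiter-Fluor served as the viability signal. Human hepatoma HepG2 cells stably bearing hCAR and CYP2B6-2.2kb received compound plus CITCO (50 nM final) for 23 hr.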

O=C1CCCc2c1cc1ccc3cccc4ccc2c1c34
inactive: Potency [1] | Potency [2] | Potency [3] | Potency [6] | Potency [8]
active: Potency [4] 44.2 µM | Potency [5] 49.6 µM | Potency [7] 11.1 µM

Oc1c(Cl)cc(Cl)c2cccnc12
inactive: Potency [1] | Potency [9] | Potency [11] | Potency [3] | Potency [13] | activity change, positive = activation [15] -66% [at 42.5 µM] | Potency [6] | Potency [16] | Potency [8]
active: Potency [10] 26.6 µM | Potency [12] 39.1 µM | Potency [14] 9.44 µM

CC(C)C(C)(C)C(C)(C)C(C)(C)S
inactive: Potency [1] | Potency [17] | Potency [10] | Potency [3] | Potency [12] | Potency [5] | Potency [13] | Potency [6] | Potency [7]

CCCCCCCC[P+](CCCCCCCC)(CCCCCCCC)CCCCCCCC
active: Potency [1] 1.92 µM | Potency [17] 3.83 µM | Potency [2] 10.8 µM | Potency [4] 3.45 µM | Potency [14] 0.108 µM | Potency [7] 0.434 µM | Potency [8] 10.9 µM
inactive: Potency [9] | Potency [11] | Potency [3] | activity change, positive = activation [15] -78.2% | Potency [16]
